Consider eight molecules from PubChem BioAssay (Tox21).

Assay [1] can be described thus: qHTS assay to identify small molecule agonists of the hypoxia (HIF-1) signaling pathway - cell viability counter screen (AID 1224844; calls by dose curve; further: nearly all actives have a fitted effect of over 50% in size; further: potency means the concentration at half of the fitted maximal effect). Put shortly:
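Cytotoxicity measured by CellTiter-Glo ATP luminescence in the wells also read for beta-lactamase signal. Cells were HRE-bla ME-180 (2,000/well, 0.5% dialyzed FBS), exposed to compounds for 17 h at 37C.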

The nature of assay [2]: qHTS assay to identify small molecule agonists of the hypoxia (HIF-1) signaling pathway (AID 1224846; active means well fitted activation curve with a large enough effect in the signal ratio in the repeat runs, not every such curve was filed as active; the % refers to the signal ratio; further: on the % scale 0 is the no-effect control and ±100 the full control effect). In outline:
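Compounds added to ME-180 cells carrying hypoxia-response-element beta-lactamase reporter (0.5% dialyzed FBS, 5 h preplating), 17 h at 37C; agonist activity detected by CCF4-AM B/G FRET read-out.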

Assay [3] in a line: qHTS RealTime-Glo MT Cell Viability Assay in HEK293 cells - 32 hour (AID 1224868). Further: nearly all actives have a fitted effect of over 50% in size. Further: potency means the concentration at half of the fitted maximal effect. In outline:
(§1)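 Tox21 10K qHTS, HEK293, 600 cells/well, RealTime-Glo reagent co-dispensed with cells; 5 h preincubation, compound by pintool, 37 C, luminescence at 0–40 h.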
(In general: In qHTS, concentration-response curves come from the screen itself.)

Assay [4] is described as follows: A CellTox Green Cytotoxicity Assay to monitor cytotoxicity in HEK293 cells - 0 hour (AID 1224869). Further: on the % scale 0 is the no-effect control and ±100 the full control effect; nearly all actives have a fitted effect of over 50% in size. Put shortly:
(§2)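 Fluorescence from a DNA-binding dye excluded by viable cells was measured repeatedly in the same HEK293 wells (600 cells/well) during continuous compound exposure at 37 C. Each assay gives one read point: 0, 8, 16, 24, 32 or 40 h.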

The nature of assay [5]: qHTS RealTime-Glo MT Cell Viability Assay in HepG2 cells - 40 hour (AID 1224870). Further: nearly all actives have a fitted effect of over 50% in size. Further: potency means the concentration at half of the fitted maximal effect. In outline:
(§3)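 Real-time viability: cells seeded at 600 per well together with NanoLuc and cell-permeant prosubstrate, compounds added after 5 h incubation. Luminescence tracked at 0, 8, 16, 24, 32 and 40 h of exposure.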

The nature of assay [6]: A CellTox Green Cytotoxicity Assay to monitor cytotoxicity in HEK293 cells - 40 hour (AID 1224871). Further: nearly all actives have a fitted effect of over 45% in size. Further: potency means the concentration at half of the fitted maximal effect. Put shortly: as §2
The nature of assay [7]: qHTS RealTime-Glo MT Cell Viability Assay in HEK293 cells - 16 hour (AID 1224872). Further: nearly all actives have a fitted effect of over 50% in size. Further: potency means the concentration at half of the fitted maximal effect. In outline: as §1
Assay [8] is described as follows: qHTS RealTime-Glo MT Cell Viability Assay in HepG2 cells - 8 hour (AID 1224873). Further: nearly all actives have a fitted effect of over 55% in size. Further: potency means the concentration at half of the fitted maximal effect. In outline:
as §3

Assay [9] in a line: qHTS RealTime-Glo MT Cell Viability Assay in HEK293 cells - 40 hour (AID 1224874). Further: nearly all actives have a fitted effect of over 50% in size. Further: potency means the concentration at half of the fitted maximal effect. On max response: on the % scale 0 is the no-effect control and ±100 the full control effect. Particulars: RealTime-Glo luminescence; max response: stronger effect = lower value. In outline:
(§4)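 Luminescence, which tracks viable cell number through reduction of the prosubstrate to a NanoLuc substrate, was read over continuous 37 C culture. Cells (600/well) were premixed with reagent and rested 5 h before 23 nL of compound in DMSO was pinned.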

The nature of assay [10]: A CellTox Green Cytotoxicity Assay to monitor cytotoxicity in HEK293 cells - 24 hour (AID 1224875). Further: on the % scale 0 is the no-effect control and ±100 the full control effect; nearly all actives have a fitted effect of over 45% in size. Put shortly: as §2
Assay [11] can be described thus: A CellTox Green Cytotoxicity Assay to monitor cytotoxicity in HepG2 cells - 16 hour (AID 1224876). Further: on the % scale 0 is the no-effect control and ±100 the full control effect; nearly all actives have a fitted effect of over 45% in size. In outline: (§5)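 Real-time cytotoxicity: fluorescence of a cell-impermeant cyanine dye binding DNA of dead HepG2 cells, measured repeatedly (0–40 h) during compound exposure at 37 C. Cells seeded 600/well with reagent, dosed after 5 h.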
The nature of assay [12]: qHTS RealTime-Glo MT Cell Viability Assay in HepG2 cells - 32 hour (AID 1224877). Further: nearly all actives have a fitted effect of over 55% in size. Further: potency means the concentration at half of the fitted maximal effect. Put shortly:
(§6)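 Cells + NanoLuc/prosubstrate dispensed (600 cells/well) → 5 h at 37 C/5% CO2 → compounds in DMSO transferred → 40 h incubation at 37 C, luminescence read at 0, 8, 16, 24, 32, 40 h.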

Assay [13] in a line: A CellTox Green Cytotoxicity Assay to monitor cytotoxicity in HepG2 cells - 24 hour (AID 1224878). Further: nearly all actives have a fitted effect of over 45% in size. Further: potency means the concentration at half of the fitted maximal effect. On Cytotoxicity: on the % scale 0 is the no-effect control and ±100 the full control effect. Put shortly:
as §5

Assay [14] is described as follows: qHTS RealTime-Glo MT Cell Viability Assay in HEK293 cells - 0 hour (AID 1224880). Put shortly: as §4
Assay [15] can be described thus: qHTS assay to identify small molecule agonists of H2AX - cell viability counter screen (AID 1224847; calls by dose curve; further: nearly all actives have a fitted effect of over 30% in size; further: potency means the concentration at half of the fitted maximal effect). In outline:
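Quantitative HTS viability measurement: CHO-K1 wild-type cells in serum (10% FBS) medium, short 3 hr drug exposure at 37C with 0.76% DMSO, CellTiter-Glo luminescent detection.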

Assay [16] in a line: qHTS RealTime-Glo MT Cell Viability Assay in HepG2 cells - 24 hour (AID 1224867). Further: nearly all actives have a fitted effect of over 50% in size. Further: potency means the concentration at half of the fitted maximal effect. In outline: as §6
Assay [17] can be described thus: qHTS assay to identify small molecule antagonists of the estrogen related receptor (ERR) signaling pathway from Tox21 library (AID 1224848). In outline: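 ERR cell line, 2,000 cells/well. 6 h settle, then compound (DMSO) added; 18 h at 37 C; ONE-Glo luminescence after 30 min RT.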
A short description of assay [18]: qHTS assay to identify small molecule agonists of the estrogen related receptor (ERR) signaling pathway from Tox21 library (AID 1224849; calls by dose curve; further: on the % scale 0 is the no-effect control and ±100 the full control effect; nearly all actives have a fitted effect of over 15% in size). Particulars: ERR reporter cell line, ONE-Glo luciferase, 18 h; at 92.4 µM (top of the series) unless noted. In outline: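 Luminescent agonist read-out (One-Glo, 30-minute room-temperature incubation) following 18-hour compound treatment at 37 C of the ERR cell line, which had been plated 6 hours before dosing.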

Assay [19] can be described thus: A CellTox Green Cytotoxicity Assay to monitor cytotoxicity in HepG2 cells - 40 hour (AID 1224879). Further: nearly all actives have a fitted effect of over 40% in size. Further: potency means the concentration at half of the fitted maximal effect. In outline: as §5
A short description of assay [20]: qHTS assay to identify small molecule agonists of H2AX (AID 1224845; active means well fitted activation curve with a large enough effect in the signal ratio in the repeat runs, not every such curve was filed as active; the % refers to the signal ratio; further: on the % scale 0 is the no-effect control and ±100 the full control effect). Put shortly: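 Phospho-H2AX Ser139 measured by HTRF (ex 320 nm; em 665 and 620 nm) after 24 hr antibody incubation. Compounds, 15 concentrations, 0.76% DMSO, were applied to CHO-K1 cells for 3hr at 37C before lysis.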

A number with no mark means an inactive call. Results filed as inconclusive are left out. The source made the active and inactive calls. Unless noted, the call rests on the fitted dose curve; in most records, active means well fitted curve in the direction sought with a large enough effect in the repeat runs; inconclusive means weak or mixed curves; inactive means no such curve, though single readings can be large; an effect the other way counts as inactive or inconclusive.

Take `CCCN(CCC)CCc1c[nH]c2ccccc12`: the Potency result in [1], in [3], in [4], in assay [5], in [6] and in [7] was “inactive” each time. Besides, the Potency entry in assay [8], in assay [10], in assay [11], in assay [12], in assay [13] and in assay [14] was “inactive” in each case. Besides, the molecule was classed as inactive in assay [2]. Further, in assay [9], the max response is -15.2%.

In the case of `CN(C)CCc1c[nH]c2ccc(O)cc12`, the Potency entry in [1], in assay [15], in [16], in assay [3], in assay [4] and in assay [5] was “inactive” throughout. Further, the Potency result in assay [7], in assay [8], in assay [10], in assay [11], in assay [12] and in [13] was “inactive” in each case. The Potency result in [14] is “inactive”. Moreover, the max response in assay [9] was 2.26%.

`Cc1cc(C(C)(C)c2cc(C)c(O)c(C)c2)cc(C)c1O`: the Potency result in assay [1], in [4], in assay [5], in [10] and in [14] was “inactive” in each case. Moreover, the Potency in [15] was 109 µM (active); in assay [17], 26.4 µM (active); in [3], 18.9 µM (active); in assay [7], 23.7 µM (active); in assay [9], 18.9 µM (active). Also, the activity change, positive = activation in assay [18] was -83.8%.

Take `N#Cc1c(-c2ccc(Cl)cc2)[nH]c(C(F)(F)F)c1Br`: the Potency result in assay [1], in [16], in assay [4], in assay [5], in assay [10] and in [11] was “inactive” each time. The Potency entry in assay [14] is “inactive”. For the same molecule, the Potency was 2.84 µM (active) in assay [15]; 0.344 µM (active) in assay [17]; 1.55 µM (active) in assay [3]; 6.92 µM (active) in [7]; 1.23 µM (active) in assay [9]. In addition, in [18], the activity change, positive = activation is -60.7%.

On to `CC(C)(c1ccc(O)c(-c2ccccc2)c1)c1ccc(O)c(-c2ccccc2)c1`, for which the Potency is 17.4 µM (active) in assay [1]; 25.3 µM (active) in [15]; 24.3 µM (active) in [17]; 49 µM (active) in [16]; 21.9 µM (active) in assay [3]; 21.9 µM (active) in [7]. Besides, the Potency in assay [8] was 49 µM (active); in [9], 19.5 µM (active); in assay [13] it was 49 µM (active); in assay [19], 49 µM (active). In addition, the activity change, positive = activation in assay [18] was -69.8%. In addition, the Potency result in assay [4] and in assay [14] was “inactive” in each case.

With `OC(Cc1ccccc1Cl)(Cn1cncn1)C1(Cl)CC1` (configuration not stated), the Potency entry in [1], in assay [16], in assay [5], in [8], in assay [10] and in assay [11] was “inactive” throughout. In addition, the Potency entry in assay [12], in assay [13], in [19] and in [14] was “inactive” throughout. Besides, in [2], the call was inactive. Moreover, the Potency is 48.6 µM (active) in assay [17], 49 µM (active) in assay [3] and 49 µM (active) in assay [9]. Besides, the activity change, positive = activation in assay [18] was -38.2%.

In the case of `C[C@@H]1O[C@@H](O[C@H]2C[C@@H](O)[C@]3(CO)[C@H]4[C@H](O)C[C@]5(C)[C@@H](C6=CC(=O)OC6)CC[C@]5(O)[C@@H]4CC[C@]3(O)C2)[C@H](O)[C@H](O)[C@H]1O`, the Potency result in assay [20], in [15], in [4], in assay [6], in [10] and in assay [11] was “inactive” in each case. Further, the Potency entry in [13] and in assay [19] was “inactive” in each case.

On to `C=CC(=O)OCC(COC(=O)C=C)(COC(=O)C=C)COC(=O)C=C`, for which the Potency in assay [1] was 6.92 µM (active); in assay [17], 13.7 µM (active); in [16], 6.16 µM (active); in assay [3] it was 3.89 µM (active); in [5] it was 5.49 µM (active); in [6] it was 19.5 µM (active). In addition, the Potency in [7] is 3.89 µM (active); in [9], 3.89 µM (active); in assay [12], 5.49 µM (active); in [13], 49 µM (active); in assay [19], 21.9 µM (active). Also, the activity change, positive = activation in assay [18] was -79.4%. Further, the Potency result in assay [11] and in [14] was “inactive” each time.
